Source: article PMC5913336, “True equilibrium measurement of transcription factor-DNA binding affinities using automated polarization microscopy”

Molecular target: Ttk-PF (Drosophila melanogaster, UniProt P17789 499-564)
Assay: FP; 33 mM phosphate pH 7.0, 90 mM NaCl, 0.01% Tween 20, 0.1 mM DTT, 0.5% agarose; room temperature
Conditions: dsDNA, one strand shown

Point of comparison: TGGCCAGGATAAC, binding signal 2.43 Kd / Kd of best base at the position. Against it:
- TCGCCAGGATACC — higher, 3.82 Kd / Kd of best base at the position
- TCGCCAGGATAAT — lower, 1.84 Kd / Kd of best base at the position
- TCGCCACGATAAC — higher, > 208 Kd / Kd of best base at the position
- TCGTCAGGATAAC — higher, > 208 Kd / Kd of best base at the position
- TTGCCAGGATAAC — lower, 1.71 Kd / Kd of best base at the position
- TCGCCGGGATAAC — higher, > 208 Kd / Kd of best base at the position
- TCGCCAGTATAAC — higher, > 208 Kd / Kd of best base at the position
- TCCCCAGGATAAC — higher, 2.9 Kd / Kd of best base at the position
- TCGCCAAGATAAC — higher, 124 Kd / Kd of best base at the position
- TCGCCAGGAGAAC — higher, 8.25 Kd / Kd of best base at the position
- TAGCCAGGATAAC — lower, 1.69 Kd / Kd of best base at the position
- TCGCCAGAATAAC — higher, > 208 Kd / Kd of best base at the position
- TCGCCAGGATTAC — lower, 1.69 Kd / Kd of best base at the position
- TCGCCAGCATAAC — higher, 5.81 Kd / Kd of best base at the position
- TCGCCAGGATATC — lower, 1.65 Kd / Kd of best base at the position
- TCGCCCGGATAAC — higher, > 208 Kd / Kd of best base at the position
- TCGCTAGGATAAC — higher, > 208 Kd / Kd of best base at the position
- TCGCCATGATAAC — higher, > 208 Kd / Kd of best base at the position
- TCGCCTGGATAAC — higher, > 208 Kd / Kd of best base at the position
- TCGCCAGGATAAG — lower, 1.76 Kd / Kd of best base at the position
- TCGCCAGGGTAAC — higher, 8.56 Kd / Kd of best base at the position
- TCGCCAGGCTAAC — higher, 5.16 Kd / Kd of best base at the position
- TCGCCAGGATGAC — higher, 3.28 Kd / Kd of best base at the position
- TCGCCAGGATAAA — lower, 1.28 Kd / Kd of best base at the position
- TCGACAGGATAAC — higher, 26.7 Kd / Kd of best base at the position
- GCGCCAGGATAAC — higher, 2.76 Kd / Kd of best base at the position
- TCGCCAGGATAGC — lower, 1 Kd / Kd of best base at the position
- ACGCCAGGATAAC — higher, 2.88 Kd / Kd of best base at the position
- TCACCAGGATAAC — higher, 5.13 Kd / Kd of best base at the position
- TCGCCAGGATCAC — higher, 7.79 Kd / Kd of best base at the position
- CCGCCAGGATAAC — higher, 3.01 Kd / Kd of best base at the position
- TCGGCAGGATAAC — lower, 1.42 Kd / Kd of best base at the position
- TCGCGAGGATAAC — higher, 67.2 Kd / Kd of best base at the position
- TCGCAAGGATAAC — higher, > 208 Kd / Kd of best base at the position
- TCGCCAGGTTAAC — higher, 12.8 Kd / Kd of best base at the position
- TCGCCAGGACAAC — higher, 12.9 Kd / Kd of best base at the position
- TCGCCAGGAAAAC — higher, 13.5 Kd / Kd of best base at the position

TCGCCAGGATAAC gave a Kd of ~48 nM.
